Experimental data taken from the supplement of paper PMC11732987, “Enantioselective OTUD7B fragment discovery through chemoproteomics screening and high-throughput optimisation” (Communications Chemistry, 2025).
Values without a mark were called inactive.

Key:
Assay in all cases: log2 ratio of Biotin-Ahx-Ub-VS probe labelling (fragment/DMSO); higher = less target engagement (more negative = stronger competition), active = hit call of the paper (q ≤ 0.05, log2 ratio ≤ -1)
Details in all cases: compound concentration: 200 uM; treatment time: 3 h
USP9X = USP9X (UniProt Q93008)
Method in brief: (§1)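 HEK293T lysate (495 µg per sample, in Tris/CHAPS/IGEPAL buffer with protease inhibitors) was exposed in triplicate for 3 h to fragment at 200 µM or to vehicle, then to Biotin-Ahx-Ub-VS at 0.5 µM final for 1 h. Labelled DUBs were enriched on NeutrAvidin, digested with LysC and trypsin, and analysed by diaPASEF LC-MS/MS. Spectronaut label-free quantities were normalised to the global median, and values are average log2 ratios of fragment over vehicle from an unpaired t-test. Only proteins with ≥2 unique peptides were used.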

UniProt O00487 = molecular target: UniProt O00487
Method in brief: as §1

UniProt O00507 = molecular target: UniProt O00507
Method in brief: as §1

UniProt P51784 = molecular target: UniProt P51784
Method in brief: as §1

UniProt Q5T2D3 = molecular target: T1, UniProt Q5T2D3
T1 sequence (whole entry): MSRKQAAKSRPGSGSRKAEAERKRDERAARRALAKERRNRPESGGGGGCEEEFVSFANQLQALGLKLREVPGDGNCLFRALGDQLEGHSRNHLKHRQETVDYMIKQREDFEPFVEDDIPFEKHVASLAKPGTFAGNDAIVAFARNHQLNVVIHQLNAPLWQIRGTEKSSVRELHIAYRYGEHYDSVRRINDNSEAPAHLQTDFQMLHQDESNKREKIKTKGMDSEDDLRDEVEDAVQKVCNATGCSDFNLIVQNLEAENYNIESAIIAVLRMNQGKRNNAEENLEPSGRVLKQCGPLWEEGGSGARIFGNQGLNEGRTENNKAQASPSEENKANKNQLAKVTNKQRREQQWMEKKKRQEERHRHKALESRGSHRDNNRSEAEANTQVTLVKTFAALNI
Method in brief: as §1

UniProt Q8TE49 = molecular target: T2, UniProt Q8TE49
T2 sequence (whole entry): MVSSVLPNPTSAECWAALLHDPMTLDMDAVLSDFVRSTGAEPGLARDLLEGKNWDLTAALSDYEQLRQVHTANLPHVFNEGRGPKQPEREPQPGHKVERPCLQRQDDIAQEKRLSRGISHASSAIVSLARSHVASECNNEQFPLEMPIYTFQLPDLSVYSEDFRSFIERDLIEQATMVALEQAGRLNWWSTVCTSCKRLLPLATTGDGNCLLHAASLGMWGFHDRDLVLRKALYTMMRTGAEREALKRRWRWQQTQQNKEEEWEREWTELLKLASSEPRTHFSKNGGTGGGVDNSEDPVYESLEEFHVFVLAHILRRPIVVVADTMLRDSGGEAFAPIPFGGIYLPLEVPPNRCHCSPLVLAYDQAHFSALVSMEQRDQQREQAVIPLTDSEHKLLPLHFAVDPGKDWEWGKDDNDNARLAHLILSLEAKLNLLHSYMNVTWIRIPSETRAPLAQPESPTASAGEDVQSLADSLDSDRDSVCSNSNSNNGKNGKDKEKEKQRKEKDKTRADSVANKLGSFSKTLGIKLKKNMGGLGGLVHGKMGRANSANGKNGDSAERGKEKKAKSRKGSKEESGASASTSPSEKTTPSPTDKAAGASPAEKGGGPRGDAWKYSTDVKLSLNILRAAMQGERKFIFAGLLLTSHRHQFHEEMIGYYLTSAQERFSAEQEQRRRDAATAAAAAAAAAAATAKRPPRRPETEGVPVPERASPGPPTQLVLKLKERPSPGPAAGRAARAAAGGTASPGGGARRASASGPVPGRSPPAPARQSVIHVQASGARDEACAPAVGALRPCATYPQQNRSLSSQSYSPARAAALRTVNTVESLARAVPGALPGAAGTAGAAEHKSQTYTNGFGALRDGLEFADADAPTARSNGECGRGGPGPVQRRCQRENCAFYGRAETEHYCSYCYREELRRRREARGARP
Method in brief: as §1

UniProt Q9P2H5 = molecular target: T3, UniProt Q9P2H5
T3 sequence (whole entry): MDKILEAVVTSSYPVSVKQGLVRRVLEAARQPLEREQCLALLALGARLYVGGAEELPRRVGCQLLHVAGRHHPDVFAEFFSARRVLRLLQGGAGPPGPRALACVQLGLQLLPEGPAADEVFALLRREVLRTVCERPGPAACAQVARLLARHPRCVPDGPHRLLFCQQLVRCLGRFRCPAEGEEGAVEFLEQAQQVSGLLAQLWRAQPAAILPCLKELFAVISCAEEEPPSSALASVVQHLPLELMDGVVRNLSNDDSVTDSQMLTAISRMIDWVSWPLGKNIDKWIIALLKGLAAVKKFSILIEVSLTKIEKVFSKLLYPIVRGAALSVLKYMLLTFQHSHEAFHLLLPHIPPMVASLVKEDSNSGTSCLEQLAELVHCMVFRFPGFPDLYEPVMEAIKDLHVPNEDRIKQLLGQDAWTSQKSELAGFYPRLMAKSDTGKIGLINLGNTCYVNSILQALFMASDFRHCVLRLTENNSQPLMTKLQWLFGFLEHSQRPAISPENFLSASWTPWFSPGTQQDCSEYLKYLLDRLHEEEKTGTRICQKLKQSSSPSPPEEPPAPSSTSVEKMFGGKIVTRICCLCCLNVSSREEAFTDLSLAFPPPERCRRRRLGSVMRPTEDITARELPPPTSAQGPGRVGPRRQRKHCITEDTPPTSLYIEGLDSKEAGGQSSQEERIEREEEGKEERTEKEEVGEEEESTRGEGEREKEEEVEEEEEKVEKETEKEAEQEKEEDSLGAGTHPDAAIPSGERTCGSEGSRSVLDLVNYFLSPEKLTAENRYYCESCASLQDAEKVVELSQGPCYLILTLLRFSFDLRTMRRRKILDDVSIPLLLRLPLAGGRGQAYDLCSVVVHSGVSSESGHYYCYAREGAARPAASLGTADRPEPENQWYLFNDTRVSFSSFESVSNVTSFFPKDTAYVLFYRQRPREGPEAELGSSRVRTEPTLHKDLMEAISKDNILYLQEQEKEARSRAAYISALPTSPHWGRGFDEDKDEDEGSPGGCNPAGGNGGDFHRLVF
Method in brief: as §1

UniProt Q9UGI0 = molecular target: T4, UniProt Q9UGI0
T4 sequence (whole entry): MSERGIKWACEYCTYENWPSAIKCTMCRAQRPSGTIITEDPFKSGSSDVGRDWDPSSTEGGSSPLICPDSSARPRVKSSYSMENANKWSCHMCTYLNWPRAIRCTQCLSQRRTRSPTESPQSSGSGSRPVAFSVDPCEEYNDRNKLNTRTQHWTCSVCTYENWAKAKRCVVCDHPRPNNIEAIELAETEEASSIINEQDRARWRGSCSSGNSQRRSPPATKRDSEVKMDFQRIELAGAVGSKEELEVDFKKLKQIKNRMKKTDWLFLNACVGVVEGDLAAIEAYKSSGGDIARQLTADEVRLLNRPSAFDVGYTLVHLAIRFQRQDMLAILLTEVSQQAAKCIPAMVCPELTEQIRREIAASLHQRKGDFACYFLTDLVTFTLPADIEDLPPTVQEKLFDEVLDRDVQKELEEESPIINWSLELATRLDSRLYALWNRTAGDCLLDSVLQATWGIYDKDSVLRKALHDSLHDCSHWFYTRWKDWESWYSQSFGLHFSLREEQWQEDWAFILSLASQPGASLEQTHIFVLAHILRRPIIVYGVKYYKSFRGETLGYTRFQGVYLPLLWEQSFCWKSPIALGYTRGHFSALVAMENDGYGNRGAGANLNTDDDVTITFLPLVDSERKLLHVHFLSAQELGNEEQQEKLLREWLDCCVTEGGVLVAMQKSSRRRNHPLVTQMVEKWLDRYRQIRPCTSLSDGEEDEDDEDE
Method in brief: as §1

YOD1 = molecular target: T5, YOD1 (UniProt Q5VVQ6)
T5 sequence (whole entry): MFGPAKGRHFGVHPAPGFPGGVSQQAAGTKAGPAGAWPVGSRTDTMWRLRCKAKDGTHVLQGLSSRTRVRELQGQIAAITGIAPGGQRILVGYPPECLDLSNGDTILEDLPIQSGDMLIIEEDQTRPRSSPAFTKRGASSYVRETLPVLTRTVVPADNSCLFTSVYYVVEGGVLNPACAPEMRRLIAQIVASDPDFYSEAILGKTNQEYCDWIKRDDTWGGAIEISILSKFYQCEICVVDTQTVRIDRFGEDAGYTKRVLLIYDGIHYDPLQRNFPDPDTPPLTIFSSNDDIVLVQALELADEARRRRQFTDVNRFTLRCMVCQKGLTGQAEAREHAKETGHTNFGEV
Method in brief: as §1

Chain of UniProt P51784 (P51784 whole entry): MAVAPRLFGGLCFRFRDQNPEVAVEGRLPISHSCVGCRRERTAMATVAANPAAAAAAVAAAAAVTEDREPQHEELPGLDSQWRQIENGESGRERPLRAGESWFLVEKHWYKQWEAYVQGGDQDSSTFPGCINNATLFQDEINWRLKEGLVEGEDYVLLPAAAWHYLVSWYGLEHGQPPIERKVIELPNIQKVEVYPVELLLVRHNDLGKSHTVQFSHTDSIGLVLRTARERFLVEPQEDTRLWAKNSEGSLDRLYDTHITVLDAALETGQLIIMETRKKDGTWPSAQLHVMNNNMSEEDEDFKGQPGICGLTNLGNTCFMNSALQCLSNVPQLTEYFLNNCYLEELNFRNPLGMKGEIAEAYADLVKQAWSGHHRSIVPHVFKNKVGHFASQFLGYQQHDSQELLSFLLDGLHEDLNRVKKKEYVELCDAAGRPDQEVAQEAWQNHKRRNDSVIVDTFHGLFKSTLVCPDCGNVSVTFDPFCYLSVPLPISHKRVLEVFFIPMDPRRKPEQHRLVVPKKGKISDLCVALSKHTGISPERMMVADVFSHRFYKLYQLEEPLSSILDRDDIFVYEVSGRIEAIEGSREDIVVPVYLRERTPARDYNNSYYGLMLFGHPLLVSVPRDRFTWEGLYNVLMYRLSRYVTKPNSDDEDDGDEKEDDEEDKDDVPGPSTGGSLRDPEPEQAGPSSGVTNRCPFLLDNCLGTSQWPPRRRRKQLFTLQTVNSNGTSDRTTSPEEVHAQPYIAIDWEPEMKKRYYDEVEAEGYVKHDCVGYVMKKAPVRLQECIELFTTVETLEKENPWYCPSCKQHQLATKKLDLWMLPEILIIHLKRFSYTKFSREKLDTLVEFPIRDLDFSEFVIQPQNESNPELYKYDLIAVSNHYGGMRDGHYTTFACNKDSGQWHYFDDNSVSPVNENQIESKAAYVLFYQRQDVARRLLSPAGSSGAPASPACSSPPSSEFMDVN
Chain of UniProt O00507 (O00507 whole entry): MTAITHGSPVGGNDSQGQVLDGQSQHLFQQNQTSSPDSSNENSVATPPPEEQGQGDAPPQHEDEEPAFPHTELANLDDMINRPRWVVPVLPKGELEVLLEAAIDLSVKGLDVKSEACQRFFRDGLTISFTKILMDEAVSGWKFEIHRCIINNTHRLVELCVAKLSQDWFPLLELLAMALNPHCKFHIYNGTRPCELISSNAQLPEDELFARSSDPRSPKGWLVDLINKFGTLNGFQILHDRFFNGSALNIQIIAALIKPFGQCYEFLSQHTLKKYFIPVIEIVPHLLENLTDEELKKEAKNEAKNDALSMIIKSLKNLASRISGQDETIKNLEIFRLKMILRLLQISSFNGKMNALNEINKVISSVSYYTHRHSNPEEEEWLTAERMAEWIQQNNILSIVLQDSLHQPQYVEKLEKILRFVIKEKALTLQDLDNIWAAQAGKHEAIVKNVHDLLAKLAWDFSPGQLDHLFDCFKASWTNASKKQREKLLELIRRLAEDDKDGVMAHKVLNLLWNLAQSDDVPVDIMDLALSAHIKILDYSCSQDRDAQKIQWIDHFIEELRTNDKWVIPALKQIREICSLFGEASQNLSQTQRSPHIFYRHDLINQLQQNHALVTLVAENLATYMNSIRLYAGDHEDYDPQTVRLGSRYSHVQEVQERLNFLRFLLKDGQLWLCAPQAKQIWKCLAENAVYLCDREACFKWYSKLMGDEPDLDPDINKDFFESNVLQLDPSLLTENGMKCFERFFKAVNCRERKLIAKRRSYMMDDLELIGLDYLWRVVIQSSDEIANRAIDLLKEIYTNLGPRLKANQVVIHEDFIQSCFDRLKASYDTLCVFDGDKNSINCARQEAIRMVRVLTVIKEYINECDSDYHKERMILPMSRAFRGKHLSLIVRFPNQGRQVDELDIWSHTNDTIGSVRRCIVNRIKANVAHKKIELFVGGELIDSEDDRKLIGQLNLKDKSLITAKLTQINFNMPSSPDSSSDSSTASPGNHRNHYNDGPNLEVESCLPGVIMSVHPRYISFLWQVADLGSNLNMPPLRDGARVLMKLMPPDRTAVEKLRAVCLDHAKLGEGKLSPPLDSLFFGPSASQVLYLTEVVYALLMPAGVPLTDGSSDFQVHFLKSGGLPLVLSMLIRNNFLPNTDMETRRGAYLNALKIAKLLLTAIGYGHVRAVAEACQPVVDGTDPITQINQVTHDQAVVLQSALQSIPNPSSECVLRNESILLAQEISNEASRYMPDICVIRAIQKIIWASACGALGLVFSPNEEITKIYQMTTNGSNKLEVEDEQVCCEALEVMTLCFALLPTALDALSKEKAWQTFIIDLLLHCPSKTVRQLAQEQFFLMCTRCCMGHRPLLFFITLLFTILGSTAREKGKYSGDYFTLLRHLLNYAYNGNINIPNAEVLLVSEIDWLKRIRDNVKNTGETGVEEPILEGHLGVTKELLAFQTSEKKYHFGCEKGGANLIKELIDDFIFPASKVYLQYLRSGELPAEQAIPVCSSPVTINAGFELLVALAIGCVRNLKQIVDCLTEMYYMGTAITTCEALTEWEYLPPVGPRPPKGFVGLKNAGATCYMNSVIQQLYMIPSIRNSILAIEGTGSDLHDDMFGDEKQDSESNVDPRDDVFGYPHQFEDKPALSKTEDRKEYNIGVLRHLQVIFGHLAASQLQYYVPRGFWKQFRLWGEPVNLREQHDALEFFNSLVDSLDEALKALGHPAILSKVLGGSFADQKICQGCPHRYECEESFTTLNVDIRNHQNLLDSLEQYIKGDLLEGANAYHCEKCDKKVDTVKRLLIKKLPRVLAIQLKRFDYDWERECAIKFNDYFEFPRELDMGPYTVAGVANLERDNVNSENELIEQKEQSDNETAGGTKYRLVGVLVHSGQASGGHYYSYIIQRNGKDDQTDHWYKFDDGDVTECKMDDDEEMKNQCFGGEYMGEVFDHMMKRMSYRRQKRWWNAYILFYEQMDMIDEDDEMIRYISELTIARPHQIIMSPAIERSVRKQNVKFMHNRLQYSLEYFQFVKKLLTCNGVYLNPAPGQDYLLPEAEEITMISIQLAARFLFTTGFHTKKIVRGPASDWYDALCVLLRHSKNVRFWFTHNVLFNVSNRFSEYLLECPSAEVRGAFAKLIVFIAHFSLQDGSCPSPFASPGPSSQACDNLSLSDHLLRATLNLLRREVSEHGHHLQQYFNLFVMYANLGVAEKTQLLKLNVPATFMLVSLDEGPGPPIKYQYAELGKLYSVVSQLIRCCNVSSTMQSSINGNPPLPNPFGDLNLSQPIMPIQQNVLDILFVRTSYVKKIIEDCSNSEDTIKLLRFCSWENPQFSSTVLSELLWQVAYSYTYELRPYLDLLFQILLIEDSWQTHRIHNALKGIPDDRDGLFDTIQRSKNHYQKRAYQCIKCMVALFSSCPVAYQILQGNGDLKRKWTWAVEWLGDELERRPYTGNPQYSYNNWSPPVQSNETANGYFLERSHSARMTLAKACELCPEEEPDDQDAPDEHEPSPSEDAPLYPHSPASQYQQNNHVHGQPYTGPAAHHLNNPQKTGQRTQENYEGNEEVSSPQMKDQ
Chain of UniProt O00487 (O00487 whole entry): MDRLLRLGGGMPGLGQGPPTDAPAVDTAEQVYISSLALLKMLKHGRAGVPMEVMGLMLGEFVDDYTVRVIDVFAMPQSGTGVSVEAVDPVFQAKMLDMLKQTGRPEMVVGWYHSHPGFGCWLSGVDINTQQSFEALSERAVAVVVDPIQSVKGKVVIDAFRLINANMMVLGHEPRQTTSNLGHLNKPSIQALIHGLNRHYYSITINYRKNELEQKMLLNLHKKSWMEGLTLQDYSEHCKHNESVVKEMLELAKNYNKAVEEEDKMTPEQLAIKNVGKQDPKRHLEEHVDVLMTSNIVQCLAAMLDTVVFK

O=C(CCl)N1CCc2nc[nH]c2C1c1ccc(Cl)cc1 (centres undefined)
log2 ratio of Biotin-Ahx-Ub-VS probe labelling (USP9X): -0.619
log2 ratio of Biotin-Ahx-Ub-VS probe labelling (UniProt O00487): 0.0187
log2 ratio of Biotin-Ahx-Ub-VS probe labelling (UniProt O00507): -0.893
log2 ratio of Biotin-Ahx-Ub-VS probe labelling (UniProt P51784): 0.194
log2 ratio of Biotin-Ahx-Ub-VS probe labelling (UniProt Q5T2D3): -0.0219
log2 ratio of Biotin-Ahx-Ub-VS probe labelling (UniProt Q8TE49): -1.15 (active)
log2 ratio of Biotin-Ahx-Ub-VS probe labelling (UniProt Q9P2H5): -0.000874
log2 ratio of Biotin-Ahx-Ub-VS probe labelling (UniProt Q9UGI0): -1.05 (active)
log2 ratio of Biotin-Ahx-Ub-VS probe labelling (YOD1): -0.117
